Key:
Assay in all cases: PBM; 200 nM protein, PBS
Details in all cases: dsDNA, one strand shown
ALX3 [1] = target: ALX3 (Homo sapiens, UniProt O95076 139-225)
PROP1 [2] = target: PROP1 (Homo sapiens, UniProt O75360 56-141)
PROP1 [3] = target: PROP1 (Homo sapiens, UniProt O75360 56-141, R99H)
PROP1 [4] = target: PROP1 (Homo sapiens, UniProt O75360 56-141, F88S)
NKX2-4 = target: T1, NKX2-4 (Homo sapiens, UniProt Q9H2Z4 175-261, R246Q)
T1 sequence: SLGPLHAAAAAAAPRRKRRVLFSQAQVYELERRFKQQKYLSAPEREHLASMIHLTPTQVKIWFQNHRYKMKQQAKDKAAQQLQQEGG

PAX4 = target: T2, PAX4 (Homo sapiens, UniProt O43316 9-242, F177Y)
T2 sequence: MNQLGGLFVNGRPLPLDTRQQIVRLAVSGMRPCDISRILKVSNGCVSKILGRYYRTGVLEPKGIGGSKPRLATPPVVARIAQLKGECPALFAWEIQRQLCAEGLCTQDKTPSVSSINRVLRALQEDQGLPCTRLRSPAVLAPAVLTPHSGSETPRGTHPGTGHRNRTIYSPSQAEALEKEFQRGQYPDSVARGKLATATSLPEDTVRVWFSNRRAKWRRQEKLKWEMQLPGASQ

ALX3 [5] = target: ALX3 (Homo sapiens, UniProt O95076 139-225, N203S)
ALX3 (Homo sapiens, UniProt O95076 139-225, N203S), sequence (O95076 139-225 N203S): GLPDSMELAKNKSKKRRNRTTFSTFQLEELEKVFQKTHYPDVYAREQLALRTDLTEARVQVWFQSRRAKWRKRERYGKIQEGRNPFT

HESX1 = HESX1 (Homo sapiens, UniProt Q9UBX0 95-180, R109Q)
HESX1, sequence (Q9UBX0 95-180 R109Q): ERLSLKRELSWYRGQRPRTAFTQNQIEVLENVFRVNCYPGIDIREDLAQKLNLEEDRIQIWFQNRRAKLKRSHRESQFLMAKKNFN

VAX1 [6] = target: VAX1 (Homo sapiens, UniProt Q5SQQ9 86-172)
VAX1 (Homo sapiens, UniProt Q5SQQ9 86-172), sequence (Q5SQQ9 86-172): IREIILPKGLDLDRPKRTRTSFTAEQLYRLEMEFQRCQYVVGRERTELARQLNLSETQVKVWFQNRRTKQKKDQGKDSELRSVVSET

VAX1 [7] = target: VAX1 (Homo sapiens, UniProt Q5SQQ9 86-172, T142I)
VAX1 (Homo sapiens, UniProt Q5SQQ9 86-172, T142I), sequence (Q5SQQ9 86-172 T142I): as the sequence (Q5SQQ9 86-172) above, with T57I counted along it

VAX1 [8] = target: VAX1 (Homo sapiens, UniProt Q5SQQ9 86-172, K157R)
VAX1 (Homo sapiens, UniProt Q5SQQ9 86-172, K157R), sequence (Q5SQQ9 86-172 K157R): as the sequence (Q5SQQ9 86-172) above, with K72R counted along it

ALX3 (Homo sapiens, UniProt O95076 139-225), sequence (O95076 139-225): as the sequence (O95076 139-225 N203S) above, with S65N counted along it
PROP1 (Homo sapiens, UniProt O75360 56-141, R99H), sequence (O75360 56-141 R99H): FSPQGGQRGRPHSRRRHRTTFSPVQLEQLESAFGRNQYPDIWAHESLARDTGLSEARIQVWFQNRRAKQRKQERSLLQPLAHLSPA
PROP1 (Homo sapiens, UniProt O75360 56-141), sequence (O75360 56-141): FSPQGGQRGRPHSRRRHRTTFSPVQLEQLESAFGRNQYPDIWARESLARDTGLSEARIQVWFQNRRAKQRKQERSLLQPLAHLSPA
PROP1 (Homo sapiens, UniProt O75360 56-141, F88S), sequence (O75360 56-141 F88S): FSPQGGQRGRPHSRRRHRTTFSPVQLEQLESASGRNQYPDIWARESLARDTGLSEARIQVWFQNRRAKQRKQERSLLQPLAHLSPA

GTAATAAC
binding signal (ALX3 [1]): 10.7 upbm affinity estimate (log intensity, higher = more binding, comparable within an allelic series)

AAGAATAT
binding signal (PROP1 [2]): 8.06 upbm affinity estimate (log intensity, higher = more binding, comparable within an allelic series)

AGAGCCGG
binding signal (PROP1 [2]): 6.81 upbm affinity estimate (log intensity, higher = more binding, comparable within an allelic series) | binding signal (PROP1 [3]): 6.67 upbm affinity estimate (log intensity, higher = more binding, comparable within an allelic series) | binding signal (PROP1 [4]): 6.47 upbm affinity estimate (log intensity, higher = more binding, comparable within an allelic series)

AAAATGGG
binding signal (PROP1 [2]): 7.94 upbm affinity estimate (log intensity, higher = more binding, comparable within an allelic series)

AACAATCC
binding signal (PROP1 [2]): 7.92 upbm affinity estimate (log intensity, higher = more binding, comparable within an allelic series)

ATCAAGTA
binding signal (NKX2-4): 12.9 upbm affinity estimate (log intensity, higher = more binding, comparable within an allelic series)

ATTGTGAG
binding signal (PROP1 [2]): 8.01 upbm affinity estimate (log intensity, higher = more binding, comparable within an allelic series)

TAATACTA
binding signal (ALX3 [1]): 10.2 upbm affinity estimate (log intensity, higher = more binding, comparable within an allelic series)

ACACTCGA
binding signal (NKX2-4): 12.9 upbm affinity estimate (log intensity, higher = more binding, comparable within an allelic series)

ATAATTCG
binding signal (PAX4): 11 upbm affinity estimate (log intensity, higher = more binding, comparable within an allelic series)

ATTATGTG
binding signal (PAX4): 10.9 upbm affinity estimate (log intensity, higher = more binding, comparable within an allelic series)

ACTCTTGA
binding signal (NKX2-4): 12.9 upbm affinity estimate (log intensity, higher = more binding, comparable within an allelic series)

GGTTGTTA
binding signal (ALX3 [1]): 9.57 upbm affinity estimate (log intensity, higher = more binding, comparable within an allelic series) | binding signal (ALX3 [5]): 8.28 upbm affinity estimate (log intensity, higher = more binding, comparable within an allelic series)

ATAGAAAA
binding signal (ALX3 [1]): 8.94 upbm affinity estimate (log intensity, higher = more binding, comparable within an allelic series)

TAAAAGTA
binding signal (ALX3 [1]): 9.06 upbm affinity estimate (log intensity, higher = more binding, comparable within an allelic series)

CATATTGA
binding signal (ALX3 [1]): 9.37 upbm affinity estimate (log intensity, higher = more binding, comparable within an allelic series)

TCCAATCA
binding signal (PROP1 [2]): 8.66 upbm affinity estimate (log intensity, higher = more binding, comparable within an allelic series) | binding signal (PROP1 [3]): 8.18 upbm affinity estimate (log intensity, higher = more binding, comparable within an allelic series) | binding signal (PROP1 [4]): 7.02 upbm affinity estimate (log intensity, higher = more binding, comparable within an allelic series)

CTTATAAC
binding signal (ALX3 [1]): 9.51 upbm affinity estimate (log intensity, higher = more binding, comparable within an allelic series)

AATTCCGA
binding signal (PROP1 [2]): 8.08 upbm affinity estimate (log intensity, higher = more binding, comparable within an allelic series) | binding signal (PROP1 [3]): 7.85 upbm affinity estimate (log intensity, higher = more binding, comparable within an allelic series)

AAATACAT
binding signal (PROP1 [2]): 8.5 upbm affinity estimate (log intensity, higher = more binding, comparable within an allelic series) | binding signal (PROP1 [3]): 7.91 upbm affinity estimate (log intensity, higher = more binding, comparable within an allelic series)

ATAACATA
binding signal (ALX3 [1]): 9.54 upbm affinity estimate (log intensity, higher = more binding, comparable within an allelic series)

AGTTAGAG
binding signal (PROP1 [2]): 7.87 upbm affinity estimate (log intensity, higher = more binding, comparable within an allelic series)

ATCATATA
binding signal (PAX4): 10.6 upbm affinity estimate (log intensity, higher = more binding, comparable within an allelic series)

GACGACAA
binding signal (PROP1 [2]): 7.4 upbm affinity estimate (log intensity, higher = more binding, comparable within an allelic series)

AATCAATT
binding signal (HESX1): 8.86 upbm affinity estimate (log intensity, higher = more binding, comparable within an allelic series)

ATCAACGG
binding signal (VAX1 [6]): 9.55 upbm affinity estimate (log intensity, higher = more binding, comparable within an allelic series)

AACTAAGC
binding signal (VAX1 [6]): 9.21 upbm affinity estimate (log intensity, higher = more binding, comparable within an allelic series)

CCGTGAAG
binding signal (VAX1 [6]): 7.1 upbm affinity estimate (log intensity, higher = more binding, comparable within an allelic series) | binding signal (VAX1 [7]): 7.21 upbm affinity estimate (log intensity, higher = more binding, comparable within an allelic series) | binding signal (VAX1 [8]): 7.02 upbm affinity estimate (log intensity, higher = more binding, comparable within an allelic series)

CCAATCTA
binding signal (VAX1 [6]): 9.3 upbm affinity estimate (log intensity, higher = more binding, comparable within an allelic series) | binding signal (VAX1 [7]): 8.82 upbm affinity estimate (log intensity, higher = more binding, comparable within an allelic series) | binding signal (VAX1 [8]): 9.11 upbm affinity estimate (log intensity, higher = more binding, comparable within an allelic series)

CATTTAAG
binding signal (VAX1 [6]): 10.9 upbm affinity estimate (log intensity, higher = more binding, comparable within an allelic series) | binding signal (VAX1 [7]): 10.6 upbm affinity estimate (log intensity, higher = more binding, comparable within an allelic series) | binding signal (VAX1 [8]): 10.6 upbm affinity estimate (log intensity, higher = more binding, comparable within an allelic series)

ATTTCTAG
binding signal (VAX1 [6]): 9.13 upbm affinity estimate (log intensity, higher = more binding, comparable within an allelic series) | binding signal (VAX1 [7]): 8.86 upbm affinity estimate (log intensity, higher = more binding, comparable within an allelic series)

AGGGCCCT
binding signal (VAX1 [6]): 7.2 upbm affinity estimate (log intensity, higher = more binding, comparable within an allelic series) | binding signal (VAX1 [7]): 7.19 upbm affinity estimate (log intensity, higher = more binding, comparable within an allelic series) | binding signal (VAX1 [8]): 7.36 upbm affinity estimate (log intensity, higher = more binding, comparable within an allelic series)

ACAATAAT
binding signal (VAX1 [6]): 11.2 upbm affinity estimate (log intensity, higher = more binding, comparable within an allelic series) | binding signal (VAX1 [7]): 11 upbm affinity estimate (log intensity, higher = more binding, comparable within an allelic series) | binding signal (VAX1 [8]): 10.9 upbm affinity estimate (log intensity, higher = more binding, comparable within an allelic series)

GCGCCGGA
binding signal (VAX1 [6]): 7.27 upbm affinity estimate (log intensity, higher = more binding, comparable within an allelic series) | binding signal (VAX1 [7]): 7.29 upbm affinity estimate (log intensity, higher = more binding, comparable within an allelic series) | binding signal (VAX1 [8]): 7.2 upbm affinity estimate (log intensity, higher = more binding, comparable within an allelic series)

CGTAATGA
binding signal (VAX1 [6]): 12.7 upbm affinity estimate (log intensity, higher = more binding, comparable within an allelic series) | binding signal (VAX1 [7]): 12.2 upbm affinity estimate (log intensity, higher = more binding, comparable within an allelic series) | binding signal (VAX1 [8]): 12.2 upbm affinity estimate (log intensity, higher = more binding, comparable within an allelic series)

ATCGTTCA
binding signal (VAX1 [6]): 9.46 upbm affinity estimate (log intensity, higher = more binding, comparable within an allelic series) | binding signal (VAX1 [7]): 9.08 upbm affinity estimate (log intensity, higher = more binding, comparable within an allelic series) | binding signal (VAX1 [8]): 9.31 upbm affinity estimate (log intensity, higher = more binding, comparable within an allelic series)

Source: paper PMC11006913
